Screening results (PubChem)
Only some compounds are listed: those with a hit (about 2.9% of all), similar ones and a draw of the others.
MEKK3 PB1 HTS = MEKK3-MEK5 PB1 interaction, increase or decrease; Q99759; bead-based flow cytometry, Alexa488-MEK5 binding to MEKK3; actives lie on both sides; 0 = blocked by unlabeled MEK5, 100 = vehicle; binding response (% of control), % at 10 µM; 290,000 compounds, 1.4% hits;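 active means binding response more than 3 SD above or below the average of its plate-row segment, actives on both sides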;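 further: Alexa488 bead fluorescence after subtracting the streptavidin-only scavenger bead signal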
GRK2 inh = human GRK2 inhibition via aptamer displacement; AID 488847; 330,000 compounds, 0.59% hits; P25098; bead flow cytometry, FAM-aptamer displacement from GRK2; inhibition of aptamer binding, % at 10 µM;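 active means inhibition of aptamer binding above 40%, roughly 3 SD of noise, on plates passing a quality check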;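 further: median bead fluorescence of bound FAM aptamer so fluorescent compounds give negative values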
Target sequence (P25098 whole entry, looked up): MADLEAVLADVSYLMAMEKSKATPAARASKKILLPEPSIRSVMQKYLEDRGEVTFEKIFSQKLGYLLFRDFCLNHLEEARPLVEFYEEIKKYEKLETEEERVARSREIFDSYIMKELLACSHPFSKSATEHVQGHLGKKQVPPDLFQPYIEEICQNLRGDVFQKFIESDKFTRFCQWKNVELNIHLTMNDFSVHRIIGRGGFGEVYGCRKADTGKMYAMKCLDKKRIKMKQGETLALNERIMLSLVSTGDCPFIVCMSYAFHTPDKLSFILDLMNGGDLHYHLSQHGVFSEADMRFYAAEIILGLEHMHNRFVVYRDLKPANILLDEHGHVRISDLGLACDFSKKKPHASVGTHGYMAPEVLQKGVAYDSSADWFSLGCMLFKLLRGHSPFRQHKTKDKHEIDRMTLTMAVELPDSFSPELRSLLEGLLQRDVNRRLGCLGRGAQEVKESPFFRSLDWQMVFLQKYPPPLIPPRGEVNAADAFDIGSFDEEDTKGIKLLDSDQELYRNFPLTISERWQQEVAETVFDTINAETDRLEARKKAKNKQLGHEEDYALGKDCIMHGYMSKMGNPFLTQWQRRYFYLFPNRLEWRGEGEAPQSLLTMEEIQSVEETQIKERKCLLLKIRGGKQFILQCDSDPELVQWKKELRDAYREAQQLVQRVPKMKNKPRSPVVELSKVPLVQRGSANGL
MEKK2 WT-MEK5 = raises or lowers MEK5 binding to wildtype human MEKK2 PB1 domain. AID 1531. Q9Y2U5. binding response (% of control), % at 10 µM. bead flow cytometry, Alexa488-MEK5 binding to MEKK2 WT; actives lie on both sides. 290,000 compounds, 1.1% hits; in the data active means binding response below about 67% or above about 130%
Beta2AR agonist = activates human beta-2 adrenergic receptor causing internalization | AID 504454 | Am2.2-beta2AR cells, FAP receptor internalization, flow cytometry | 340,000 compounds, 0.43% hits | response, % (no concentration beside the values) | P07550;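 active means response above a set limit, near 3 SD of response in nonfluorescent compounds, cut at about 42% in these data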
MEKK2mut PB1 HTS = signal of MEK5 binding to mutant human MEKK2 PB1 domain. bead flow cytometry, Alexa488-MEK5 binding to MEKK2 mutant. percent response, % at 10 µM. 290,000 compounds, 0.35% hits; in the data active means percent response above about 24%, passing the limit was not always enough
Each line names hits and unclear results; the compound was inactive in the other large screens; [ ] = remark or other dose.

COc1ccc(S(=O)(=O)/N=C2\C=C(Nc3ccc(O)cc3)C(=O)c3ccccc32)cc1	Beta2AR agonist 52
COc1ccc(OCc2cc(C(=O)O)c(C)o2)cc1	GRK2 inh 64 (no result: Beta2AR agonist)
COc1ccc(CCN2CC(C(=O)N(C)Cc3ccccc3OC)CCC2=O)cc1 (configuration not stated)	none
Cc1ccc(C)n1-c1cccc(C(=O)O)c1	GRK2 inh 96 (no result: Beta2AR agonist)
O=C(COC(=O)c1c[nH]c(=O)[nH]c1=O)Nc1cccc([N+](=O)[O-])c1	none (no result: MEKK3 PB1 HTS, MEKK2 WT-MEK5, MEKK2mut PB1 HTS)
COc1cc(C2C(C#N)=C(N)Oc3cc(N)ccc32)cc(OC)c1OC (configuration not stated)	Beta2AR agonist 50
CCCCN1CC(=O)N2[C@H]3c4ccccc4OC[C@@H]3[C@H](c3ccccc3)[C@]2(C)C1=O	none (no result: MEKK3 PB1 HTS, MEKK2 WT-MEK5, MEKK2mut PB1 HTS)
CCn1c(SCC(=O)NNC(=O)c2ccco2)nnc1-c1ccco1	none
CCN(CC)S(=O)(=O)c1cc(NC(=O)c2n[nH]c(=O)c3ccccc23)ccc1C	MEKK2 WT-MEK5 -3.0
COc1ccc(C(CNS(=O)(=O)c2ccc(C)cc2)N2CCN(C)CC2)cc1 (configuration not stated)	none (no result: MEKK3 PB1 HTS, MEKK2 WT-MEK5, MEKK2mut PB1 HTS)
CNC(=O)CSc1nnc(-c2ccco2)n1-c1cccc(C)c1C	none
CC(=O)N1c2ccc(S(=O)(=O)N3CCC(C(=O)N4CCN(c5ccccc5F)CC4)CC3)cc2CC1C (configuration not stated)	none
O=C1C(Cl)=C(N2CCN(c3ccccc3[N+](=O)[O-])CC2)C(=O)c2ccccc21	Beta2AR agonist 81
CC(=O)/C(=N\Nc1cccc(Cl)c1)Sc1cccc2cccnc12	none
Cc1ccc(S(=O)(=O)N2CCN(C(=O)c3cc(=O)c4ccccc4o3)CC2)cc1	none
O=C(CSc1nnc(-c2ccccn2)o1)Nc1ccc(F)cc1	none
CC(=O)Nc1ccc(C=NN=C2c3ccccc3-c3ccccc32)cc1	Beta2AR agonist 92 (no result: MEKK3 PB1 HTS, GRK2 inh, MEKK2 WT-MEK5, MEKK2mut PB1 HTS)
N/C(=N\OC(=O)CSc1ccccc1)c1ccncc1	none
COc1ccc2c(CC(=O)OCC(=O)Nc3ccc(S(N)(=O)=O)cc3)coc2c1	none
CC(C)Cn1c(=O)c2c(nc3n2CC(C)CN3Cc2ccccc2)n(C)c1=O (configuration not stated)	none
COc1ccc2sc(/C=C/c3ccccc3O)[n+](C)c2c1	MEKK2 WT-MEK5 4.0 (no result: GRK2 inh)
Nc1ncnc2c1ncn2[C@@H]1O[C@H](CNC(=O)[C@H](N)Cc2cscn2)[C@@H](O)[C@H]1O	none (no result: MEKK3 PB1 HTS, MEKK2 WT-MEK5, MEKK2mut PB1 HTS)
COc1ccccc1/C=N/NC(=O)c1ccc(NC(=O)c2cccc([N+](=O)[O-])c2)cc1	none (no result: Beta2AR agonist)
O=C(C[n+]1cc(-c2ccc(F)cc2)n2c1CCC2)Nc1nc(-c2ccccc2)cs1	none
COc1ccc(C(=O)COC(=O)c2ccc3c(c2)OCO3)c(OC)c1	none (no result: MEKK3 PB1 HTS, MEKK2 WT-MEK5, MEKK2mut PB1 HTS)
Cc1ccc(C(=O)c2c(C)oc3c2C(=O)C(=O)c2ccccc2-3)cc1	Beta2AR agonist 47.0
COc1ccc2cc(OC)c(C(=O)N3CCOCC3)cc2c1	MEKK2 WT-MEK5 -7.0
Cc1ccc(C2CC2c2n[nH]c(=S)n2-c2cccc(Cl)c2)cc1 (configuration not stated)	none
COCCCNCC(O)COc1ccccc1F (configuration not stated)	MEKK2 WT-MEK5 10
CCCN1CCN(CCCNC(=O)Cn2nc(C)n3c(cc4cc(OC)ccc43)c2=O)CC1	none
CCCCC1C(=O)N(c2ccccc2)N(c2ccc(O)cc2)C1=O (configuration not stated)	Beta2AR agonist 61 (no result: MEKK3 PB1 HTS, MEKK2 WT-MEK5, MEKK2mut PB1 HTS)
COc1ccc(OC)c(N(CC(=O)N2CCN(Cc3ccccc3)CC2)S(C)(=O)=O)c1	none
Cc1cc(NS(=O)(=O)c2ccc(NC(=O)CSc3nc4ncc(Cl)cc4[nH]3)cc2)nc(C)n1	MEKK2 WT-MEK5 -4.0
CCN(CC)CC(C)(C)C(=O)/C=C/c1ccc(/C=C/C(=O)C(C)(C)CN(CC)CC)cc1	Beta2AR agonist 46 (no result: MEKK3 PB1 HTS, GRK2 inh, MEKK2 WT-MEK5, MEKK2mut PB1 HTS)
O=C(CSc1nnc(-c2ccco2)o1)N1CCCCC1	none
O=C(O)CCCNC(=O)OCc1ccccc1	Beta2AR agonist 64
N#CC(C#N)=Cc1cn(-c2ncc(C(F)(F)F)cc2Cl)c2ccccc12	Beta2AR agonist 66
O=C(CSc1nnc(-c2ccccc2F)o1)NC1CC1	none (no result: MEKK3 PB1 HTS, MEKK2 WT-MEK5, MEKK2mut PB1 HTS)
O=C(NCc1cccnc1)/C(=C/c1ccc(-c2ccc(Cl)cc2)o1)S(=O)(=O)c1ccccc1	Beta2AR agonist 108
OC(c1cc(-c2ccc(Cl)cc2)nc2ccccc12)C1CCCCN1 (configuration not stated)	MEKK2 WT-MEK5 155, MEKK2mut PB1 HTS 59
O=C(Nc1cccc(Cl)c1)c1ccc(NCCCN2CCOCC2)c([N+](=O)[O-])c1	none
CN1CCN(c2ccc(NC(=O)c3ccc(Oc4ccccc4)cc3)cc2)CC1	MEKK2mut PB1 HTS 27
Cn1cc(CN2CCC(n3nccc3NC(=O)c3ccccc3Cl)CC2)c2ccccc21	MEKK2 WT-MEK5 155
Cc1oc(-c2cccc(Cl)c2)nc1CN1CCC(C(=O)NCCCN2CC(C)CC(C)C2)CC1 (configuration not stated)	MEKK2 WT-MEK5 139
CC(Nc1cc(C)cc(C)c1)=[N+](C)CCNS(=O)(=O)c1ccc(Cl)cc1	GRK2 inh 48.0
COc1ccc2c(CC(=O)OCC(=O)Nc3ccc(C)cc3)coc2c1	GRK2 inh 44 (no result: MEKK3 PB1 HTS, MEKK2 WT-MEK5, MEKK2mut PB1 HTS)
COc1cc(/C=C/[N+](=O)[O-])ccc1OC(=O)c1cc2ccccc2oc1=O	Beta2AR agonist 53.9
COc1ccc(OC)c(NC(=O)CSc2ccc3nnc(-c4cccnc4)n3n2)c1	none
COCC(=O)N1CCC(n2nccc2NC(=O)CCOc2ccccc2)CC1	none
O=C(O)CC(NC(=O)C12CC3CC(CC(C3)C1)C2)c1ccc2c(c1)OCO2 (configuration not stated)	none
COc1cccc(/C=N/NC(=O)c2cc3cc([N+](=O)[O-])ccc3s2)c1O	GRK2 inh 87
CN1/C(=C/C(=O)c2nc(S(C)(=O)=O)ncc2Cl)C(C)(C)c2ccccc21	Beta2AR agonist 48
O=C(O)CCCN1C(=O)/C(=C/C=C/c2ccco2)SC1=S	GRK2 inh 100
CNc1ccccc1C(C)(C)c1cc(-c2cccc(Br)c2)no1	MEKK2 WT-MEK5 9.0
CC(C)(C)c1ccc(-c2cc(C(=O)NNC(=O)Nc3ccccc3)c3ccccc3n2)cc1	Beta2AR agonist 43
COc1cccc(-c2nn(C)c3sc(C(=O)NCc4ccc5c(c4)OCO5)cc23)c1	none
COC(=O)c1ccc(NC(=O)CSc2nncn2-c2ccccn2)cc1	MEKK3 PB1 HTS 0.0[inhibitor], MEKK2 WT-MEK5 -11[inhibitor]
CC1CCN(CCCNC(=O)c2cc3c(Cl)nc4ccccc4c3s2)CC1	MEKK2 WT-MEK5 154
C/C=C\C(=O)Nc1cccc(C2=NOC3(C2)C[C@H](C(N)=O)N(C(=O)/C=C/CC)C3)c1 (some centres not stated)	none
CN1CCN(c2ccc(NC(=S)NC(=O)c3cccc4c(Cl)cccc34)cc2)CC1	MEKK2 WT-MEK5 170, MEKK2mut PB1 HTS 28
Cc1cc(C)nc(N/N=C/c2ccc(Cl)cc2)n1	none
CCc1ccc(Nc2n[n+](-c3ccccc3)c(-c3c(Cl)cccc3Cl)s2)cc1	Beta2AR agonist 80
Cc1cc(SCC#N)nc2ccccc12	none
